Compound activity deposited in PubChem by National Center for Advancing Translational Sciences (NCATS).
Compounds with a hit are over-represented: about 8.9% of the library has one in this group of screens.
MCF10A rereplic – A quantitative high throughput screen for small molecules that induce DNA re-replication in MCF 10a normal breast cells; MCF 10A DNA re-replication, Hoechst nuclear intensity, 48 h; AID 624296, 2012; Potency, µM (doses to about 46.1 µM), for inactives: at the top dose activity, positive = re-replication, usual class: activators; actives 2.9% (n = 350,000); also: potency is read from the fitted curve at half-maximal effect; % of control where 0% means no effect; nearly all actives have a fitted effect of over 50% in size
KB-V1 cytotox – qHTS assay for MDR1-selective chemotherapeutics: Primary screen using the drug-selected MDR subline cells KB-V1. actives 3.4% (n = 400,000). KB-V1 MDR cells viability, CellTiter-Glo, 72 h. Potency, µM (top dose mostly 46.1 µM), usual class: cytotoxic; also: potency is read from the fitted curve at half-maximal effect; % is scaled to controls: 0 for no effect and ±100 for the full control effect; nearly all actives have a fitted effect of over 60% in size
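Compound-treated KB-V1 multidrug-resistant cells, 72 h, 37 degrees C; viability by CellTiter-Glo. Fitted qHTS curves give the values.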
KB-3-1 cytotox – qHTS assay for MDR1-selective chemotherapeutics: Primary screen using the parental adenocarcinoma cell KB-3-1 | KB-3-1 viability, CellTiter-Glo ATP luminescence, 72 h | Potency, µM (series often up to 46.1 µM), actives largely listed as cytotoxic | actives 1.4% (n = 400,000) | AID 1347075, 2019; also: potency is read from the fitted curve at half-maximal effect; % is scaled to controls: 0 for no effect and ±100 for the full control effect; nearly all actives have a fitted effect of over 60% in size
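KB-3-1 parental drug-naive adenocarcinoma cells in DMEM/10% FBS, incubated 72 h at 37 C with pin-transferred compounds across a concentration series. Viability by CellTiter-Glo luminescence; concentration-response curves fitted after normalization.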
SW480 rerep – A quantitative high throughput screen for small molecules that induce DNA re-replication in SW480 colon adenocarcinoma cells. actives 1.8% (n = 340,000). AID 624297, 2012. SW480 DNA re-replication, Hoechst DNA content imaging, 48 h. Potency, µM (series often up to 46.1 µM), for the others: at the highest dose re-replication activation, most hits filed as activators; also: potency is read from the fitted curve at half-maximal effect; % of control where 0% means no effect; nearly all actives have a fitted effect of over 55% in size
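Image-based DNA-content assay: after two days of treatment, nuclei were labelled with the DNA dye Hoechst and imaged, and hits were compounds raising the count of nuclei showing high fluorescence intensity.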
DRD3 agonist – qHTS of D3 Dopamine Receptor Agonist: qHTS | D3R DiscoveRx beta-arrestin cells, luminescence, 90 min | max activation, % | D(3) dopamine receptor (Homo sapiens), P35462 | actives 0.58% (n = 410,000); in the data active = max activation above about 30%; also: 0% is about no effect
Target sequence (P35462 whole entry, looked up): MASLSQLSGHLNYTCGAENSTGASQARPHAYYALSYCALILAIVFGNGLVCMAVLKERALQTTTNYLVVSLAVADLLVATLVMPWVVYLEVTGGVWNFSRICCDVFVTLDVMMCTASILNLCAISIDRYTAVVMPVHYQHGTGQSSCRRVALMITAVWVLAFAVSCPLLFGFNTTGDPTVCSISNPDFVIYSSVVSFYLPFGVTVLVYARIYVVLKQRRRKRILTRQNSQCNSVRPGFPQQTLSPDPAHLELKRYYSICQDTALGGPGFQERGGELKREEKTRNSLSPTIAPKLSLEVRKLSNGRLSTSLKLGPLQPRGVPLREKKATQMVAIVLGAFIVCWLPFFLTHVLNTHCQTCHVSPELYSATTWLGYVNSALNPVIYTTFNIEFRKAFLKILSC
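Agonist-mode cell screen: cells plated at 1500/well and incubated overnight at 37 °C, then exposed to library compounds for 90 min at 37 °C. Detection reagent was added for 30–60 min at room temperature, and luminescence was read.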
D3 antag – qHTS of D3 Dopamine Receptor Antagonist: qHTS; D(3) dopamine receptor (Homo sapiens), P35462; D3R cells, DiscoveRx beta-arrestin luminescence, antagonist mode; hits give low values; max response, negative = inhibition, %; actives 2.5% (n = 360,000); in the data active = max response below about -50%; inconclusive = no clear call, values can overlap the other calls; also: % is scaled to controls: 0 for no effect and ±100 for the full control effect
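Cells plated overnight at 1500 cells/well, then exposed to library compounds with dopamine controls for 90 minutes at 37 degrees C. DiscoveRx reagent added for 30–60 minutes at room temperature; luminescence read, quantitative HTS format.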
* = called active by the depositor; i = inactive; u = inconclusive; x = no result given; [ ] = dose if it differs, or a comment. Unless noted, calls follow the shape of the dose curve; as a rule, active = well fitted curve in the direction sought with a large enough effect; inconclusive = small, poorly fitted or top-dose-only effect, or another doubt; inactive = no such curve, though single readings can be large; an effect the other way counts as inactive or inconclusive.

SMILES | MCF10A rereplic | KB-V1 cytotox | KB-3-1 cytotox | SW480 rerep | DRD3 agonist | D3 antag
COc1ccc(NCc2nnc(SCC(=O)N3CCCc4ccccc43)o2)cc1 | -1.2% | i | i | -18.4% | 0.5 | 9.6
Cc1ccc2nc(NC(=O)CN(C)S(=O)(=O)c3ccc(Br)s3)sc2c1 | 23.1µM* | u | u | u | -0.3 | 11.7
COc1ccc(N(C(=O)CCl)C(C(=O)NC2CCCCC2)c2cccnc2)cc1 (stereo not drawn) | 18.4µM* | 20.6µM* | 10.3µM* | u | 2.3 | -19.2
Cc1ccc(S(=O)(=O)N(C)Cc2ccc(C(=O)N/N=C/c3ccc(OC(F)F)cc3OC(F)F)cc2)cc1 | -12.2% | 5.8µM* | u | -3.4% | 0.4 | 6.0
O=C(NC(=S)Nc1ccccc1[N+](=O)[O-])c1ccccc1Cl | -3.6% | u | 13µM* | -35.3% | -8.1 | u
CC(=NNC(N)=S)c1ccc2cc3c(cc2c1)OCO3 | x | 0.581µM* | u | x | -4.5 | u
COc1ccccc1C(=O)N1CCC(N2CCN(c3ccccc3OC)CC2)CC1 | -3.7% | i | i | 13.2% | -44.8 | -64.8*
O=C(Cn1c(=O)n(CCc2ccccc2)c(=O)c2c3c(sc21)CCCC3)Nc1ccc(F)c(F)c1 | x | i | i | x | 1.6 | x
CC(C)OC(=O)c1ccc(NC(=O)C2C3CC4OC(=O)C2C4C3)cc1 (stereo not drawn) | -10.0% | i | i | 0.2% | -2.1 | 6.3
CCC(C)NC(=O)c1c(N)n(/N=C/c2ccccn2)c2nc3ccccc3nc12 (stereo not drawn) | u | 20.6µM* | i | 16.4µM* | 25.4 | 8.2
CCNC(=O)C1CCCN1S(=O)(=O)c1ccc2ccccc2c1 (stereo not drawn) | -28.3% | i | u | -9.3% | -8.7 | 6.3
CCCOc1ccc(C(=O)CCC(=O)OCC(=O)N(CC)c2c(N)n(Cc3ccccc3)c(=O)[nH]c2=O)cc1 | -4.7% | i | i | 0.5% | 6.8 | 0.4
Cc1c(C(=O)NCc2ccc(Cl)c(Cl)c2)sc(=O)n1Cc1ccc(S(=O)(=O)N(C)C)cc1 | x | u | 8.2µM* | x | 3.1 | 34.2
O=C(CNc1cc(S(=O)(=O)N2CCOCC2)ccc1N1CCCC1)Nc1ccc(Cl)cc1 | u | i | i | -16.9% | -3.9 | -21.4
CCOc1ccc(Nc2nnc(-n3nc(C)cc3C)c3ccccc23)cc1 | x | i | i | x | -11.8 | x
COc1ccc(Cl)cc1-c1n[nH]c(=S)n1C1CCCCC1 | 4.9% | i | i | 1.5% | -2.0 | -59.8*
C[C@@H]1CN([C@H](C)CO)C(=O)CCCn2nncc2CO[C@@H]1CN(C)C(=O)Nc1ccc2c(c1)OCO2 | x | i | u | x | -10.4 | -60.3*
Cc1cccc(COc2ccc(/C=N/NC(=O)c3nnn(-c4nonc4N)c3CN3CCCCC3)cc2)c1 | 16.4µM* | u | i | -23.7% | 6.8 | 37.7
Cc1ccc(NC(=O)c2ccc(F)c(S(=O)(=O)N3CCOCC3)c2)cc1F | 2.5% | 3.66µM* | i | 2.0% | 9.5 | u
Cc1ccc(S(=O)(=O)N2CCN(S(=O)(=O)N3CCC(C)CC3)CC2)c(C)c1 | -0.7% | u | i | 0.6% | -8.3 | -3.5
COc1cccc(C(NC(C)=O)c2nc(-c3cccc(F)c3)cs2)c1 (stereo not drawn) | x | i | i | x | 1.7 | 53.3
COc1ccc(NC(=O)C(=O)NCCC2CCCCN2S(=O)(=O)c2ccccc2)cc1 (stereo not drawn) | u | u | 4.61µM* | 14.6µM* | -12.3 | 0.0
c1ccc(CNc2nc3ccccc3n2CCN2CCOCC2)nc1 | 23.1µM* | i | i | u | 7.9 | 0.0
O=C(CCn1ccc2cc(S(=O)(=O)N3CCCC3)ccc21)NCc1ccccc1Br | x | i | i | x | 7.8 | x
Cc1ccc(-c2noc(C3CC(=O)N(c4ccc5c(c4)OCCO5)C3)n2)cc1 (stereo not drawn) | x | i | i | x | 5.6 | x
SMILES | MCF10A rereplic | KB-V1 cytotox | KB-3-1 cytotox | SW480 rerep | DRD3 agonist | D3 antag
CC(C)c1ccc(NC(=O)c2csnn2)cc1 | 19.3% | i | u | 0.0% | 0.0 | 20.7
FC(F)(F)c1nc(-c2ccncc2)ncc1-c1nnnn1-c1ccccc1 | 1.6% | 20.6µM* | i | -8.7% | -4.7 | -23.1
COc1ccccc1NC(=O)c1cc(-c2ccc(OC)c(OC)c2)nc2ccccc12 | 14.4% | i | i | 16.2% | 4.4 | 32.6
CC(Oc1ccc(Br)cc1Br)C(=O)Nc1cccnc1 (stereo not drawn) | -1.7% | i | i | -16.6% | -9.2 | -14.0
Cc1ccc(OC(=O)CSc2nnc(-c3ccc4c(c3)OCO4)o2)c(C)c1 | x | u | i | x | 5.6 | x
COc1ccc2c(c1)CC(C(=O)Nc1ccc(Br)c(C)c1)CO2 (stereo not drawn) | x | i | i | x | 0.5 | x
CC(=O)c1ccc(C(=O)N(CCCN(C)C)c2nc3c(C)c(C)ccc3s2)cc1 | x | i | i | x | -21.6 | x
O=C(c1ccc(N2CCN(C(=O)c3cccc(F)c3)CC2)cc1)c1cccc(F)c1 | u | 4.11µM* | i | 6.3% | 3.3 | 11.9
NC(=O)[C@H](Cc1cc2ccccc2s1)NC(=O)[C@@H]1CC2(CC(c3cccc(NC(=O)[C@@H]4CCC(=O)N4)c3)=NO2)CN1C(=O)/C=C/c1c(F)cccc1Cl (stereo partly drawn) | 4.5% | u | i | -2.7% | 34.1* | 9.2
Cc1ccccc1OCCCCCNCCO | 24.7% | i | i | -8.2% | -33.2 | -14.5
